This is a sample that favours compounds with a hit; in the whole collection about 1.3% have one here.
BRCA1 expr act = BRCA1 expression activation. MCF7-BRCA1-FFLuc reporter, luminescence, 48 h; response scale: scaled: vehicle 0%, 10 µM genistein 100%. Potency, µM (titrated, usually from 46.1 µM), usual class: activators. hit rate 1.1% among 380,000. AID 624202; further: nearly all actives have a fitted effect of over 80% in size
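Reporter cells (MCF7, BRCA1 promoter-firefly luciferase) received library compounds across a concentration series for 48 h. End-point luminescence was measured and concentration-effect curves derived after normalization.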
p53 reactivator = mutant p53 re-activation in reporter cells; H1299 p53-A138V BP100-luciferase reporter, luminescence, 24 h; AID 504706; hit rate 0.063% among 320,000; Potency, µM (top dose mostly 92.2 µM), most hits filed as activators; further: nearly all actives have a fitted effect of over 45% in size
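H1299 (p53-null), stable ts p53-A138V + BP100-Luc; 1000 cells/well, Opti-MEM/10% FBS; cpd 4 pt, 1:5; 24 h, 37 deg C, 5% CO2; detection reagent 10 min RT; luminescence.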
IL2 activator = IL-2 activation | IL-2 activation reporter assay, cell-based qHTS; stimulated with anti-CD3/CD4/CD28 beads; in transgenic mouse T cells | activation, % (series mostly up to about 46 µM) | hit rate 0.065% among 360,000; in the data active means activation above about 50%; inconclusive means mostly about 30% to 49%
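First, unstimulated transgenic mouse T cells were exposed to compound for 60 min. Next, anti-CD3/anti-CD4-coated beads with anti-CD28 were added. Finally, after 18 h at 37 degrees C, EGFP and DsRed were imaged.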
Mito fusion act = inhibitors of mitochondrial division or activators of mitochondrial fusion | S. cerevisiae fusion-defective mutant growth rescue, CellTiterGlo 48 h | Potency, µM (doses to about 46.1 µM), actives largely listed as activators | hit rate 0.23% among 320,000; further: nearly all actives have a fitted effect of over 45% in size
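S. cerevisiae fusion-defective temperature-sensitive mutants (e.g. fzo1-1, mgm1-5) grown 48 h at 37C in YPEG (ethanol/glycerol non-fermentable) medium with 23 nl compound per well; growth rescue read as CellTiterGlo luminescence.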
TCR activator = T cell receptor activation | primary human leukocytes, anti-CD3, IL-2 HTRF, 48 h | Potency, µM (series often up to 9.22 µM), usual class: activators | 330,000 tested, under 10 active
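Primary human leukocytes incubated 48 hr with anti-CD3 beads plus compound, without co-stimulation. Secreted IL-2 measured by HTRF (europium cryptate/d2 anti-IL-2 pair, 320 nm excitation, 665 nm emission).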
Numbers stand for hits; - = inactive; ? = inconclusive; . = no result given; [ ] = remark or other dose. Unless noted, the call rests on the fitted dose curve; in most records, active means well fitted curve in the direction sought with a large enough effect; inconclusive means small, poorly fitted or top-dose-only effect, or another doubt; inactive means no such curve, though single readings can be large; an effect the other way counts as inactive or inconclusive.

SMILES | BRCA1 expr act | p53 reactivator | IL2 activator | Mito fusion act | TCR activator
CC(=O)CCC1C2C(O)C(C(C)C)C(OC(=O)/C=C/c3ccccc3)CC12C (stereo not given) | - | - | - | 3.5µM | -
CCn1ccc(C(=O)Nc2ccccc2Cl)n1 | 3.16µM | - | - | - | -
CCSc1nncn1/N=C/c1ccc(OC)c(OC)c1 | - | ? | - | - | -
O=c1c2ccccc2sn1-c1ccc(S(=O)(=O)N2CCOCC2)cc1 | - | . | . | . | .
C/C(=N\NC(=O)c1cccc(O)c1)c1cccc(NC(=O)c2ccc(F)cc2)c1 | 4µM | - | - | - | -
COc1ccc(NC(=O)Nc2ccc(OC)cc2)cc1 | - | - | - | - | -
Brc1ccc(-c2nnc(-c3cccnc3)o2)cc1 | 4.5µM | . | - | . | -
O=C(CCOc1ccccc1)Nc1ccccc1 | - | ? | - | - | -
Cn1cccc1C(=O)NNC(=O)COc1ccccc1F | 13µM | ? | - | - | -
O=C(Cc1ccc(Oc2ccccc2)cc1)NO | - | . | . | . | .
O=C(CCS(=O)(=O)Cc1ccccc1)Nc1ncc([N+](=O)[O-])s1 | 8.91µM | - | - | - | -
COc1ccc([C@]23Cc4cc(C#N)ccc4C(O2)c2c(c4ccc(OC)cc4oc2=O)O3)cc1 | . | . | . | -[9.22 µM] | .
O=C(CN1C(=O)NC2(CCCCC2)C1=O)Nc1ccc2c(c1)OCCCO2 | 5µM | . | - | - | -
COc1cccc(NC(=O)Nc2cccc(C)n2)c1 | 13µM | - | - | - | -
Fc1ccc(COc2ccc(/C=N/n3cnnc3)cc2)cc1 | 16µM | ? | - | - | -
CNc1cncc(-c2cccc(O)c2)n1 | - | . | - | . | .
FC(F)(F)c1ccc(-c2nnc(-c3cccnc3)o2)cc1 | - | - | - | - | .
CN(C(=S)NC1CCCCC1)C1(c2ccccc2Cl)CCCCC1=O (stereo not given) | - | - | - | 20µM | -
CCCCc1nc2cc(C(=O)N3CCCC3)ccc2o1 | 8.9µM | - | - | - | -
COC(=O)C1CCN(CC(=O)Nc2ccc3c(c2)OCCO3)CC1 | - | - | - | . | -
CCOc1ccc(NC(=O)Cc2ccc(NC(=O)N3CCCCc4ccccc43)cc2)cc1 | - | . | . | . | .
CCC(C(=O)Nc1ccc(C(C)=O)cc1)n1c(C)c2cnn(-c3ccccc3)c(=O)c2c1C (stereo not given) | - | . | . | . | .
CCOC(=O)c1c(C)n(-c2ccc(C)cc2)c2c(C(C(C)=O)C(=O)O)c(Br)c(O)c(O)c12 (stereo not given) | - | - | - | - | -
CCN(CC)c1ccc(NC(=O)C2CCCN(S(=O)(=O)c3ccc4c(c3)oc(=O)n4C)C2)c(C)c1 (stereo not given) | - | . | . | . | .
CCn1c(CCCOc2ccc(Cl)cc2Cl)n[nH]c1=S | 6.3µM | - | - | - | -
SMILES | BRCA1 expr act | p53 reactivator | IL2 activator | Mito fusion act | TCR activator
O=C(N/N=C/c1cccc([N+](=O)[O-])c1)c1ccc(Br)cc1 | - | - | - | - | .
CC1CCc2c(sc(NC(=O)COC(=O)C3CCCO3)c2C#N)C1 (stereo not given) | - | - | - | - | -
Cn1c(SCCOc2ccccc2)nnc1-c1ccc(NC(=O)CCc2ccccc2)cc1 | - | . | . | . | .
CCOc1ccc(N(CC(=O)Nc2cccc(Br)c2)S(C)(=O)=O)cc1 | - | - | - | - | .
Fc1cccc(Cl)c1Cn1nnc(-c2ccc3c(c2)OCO3)n1 | 8.9µM | ? | - | - | -
COc1ccc(CCNC2CC(=O)N(CCc3ccccc3)C2=O)cc1 (stereo not given) | - | - | - | - | -
COc1ccccc1OCCNC(=O)c1ccc2c(c1)OCCO2 | ? | - | - | - | -
Cc1ccc(OCC(=O)Nc2ccc(C)c(F)c2)c([N+](=O)[O-])n1 | 6.31µM | ? | - | - | -
c1ccc2c(CCc3c[nH]c4ccccc34)ccnc2c1 | - | . | . | . | .
CC(C)(C)c1csc(NC(=O)c2ccncc2)n1 | - | - | - | - | -
CCc1nn2c(-c3ccco3)ccnc2c1-c1ccc(F)cc1 | - | . | . | . | .
Cc1ccc(NC(=O)CSc2nnc(-c3ccccc3)n2C)cc1 | - | . | . | . | .
O=C(Nc1ccc(CN2CCCCC2)cc1)Nc1ccccc1Cl | 7.08µM | - | - | - | -
CCCCOC(=O)c1ccc(N)cc1 | - | - | - | 11µM | -
Nc1nnc(SCC(=O)OCC(=O)c2ccccc2)s1 | - | - | - | 32µM | -
C=CCn1cccc(C(=O)Nc2ccc(Cl)cc2)c1=O | 5.62µM | - | - | ? | -
CC1OC1c1ccc(-c2ccc(C3OC3C)cc2)cc1 (stereo not given) | 5µM | . | - | . | -
CC(C)(C)SCCNC(=O)CN(c1ccc(F)cc1)S(C)(=O)=O | - | - | - | 6.3µM | .
